CYP2C19 inh – human CYP2C19 inhibition; P33261; CYP2C19 Supersomes, luciferin-H EGE luminescence, 30 min; inhibition, % at 5 µM; 96,000 compounds, 21% hits;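 active = CYP2C19 inhibition above a set limit at 5 µM in the primary screen, cut at about 50% in these data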;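 note: plate controls were negative control wells for no effect and 2.5 mM tranylcypromine positive control for full effect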
CYP2C9 inhib – human CYP2C9 inhibition; inhibition, % at 5 µM; CYP2C9 Supersomes, luciferin-H conversion, luminescence; 96,000 compounds, 20% hits; P11712; AID 777;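 active = blocking of liver enzyme CYP2C9 beyond about 50% at 5 µM, limit read from the data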
Target sequence (P11712 whole entry, looked up): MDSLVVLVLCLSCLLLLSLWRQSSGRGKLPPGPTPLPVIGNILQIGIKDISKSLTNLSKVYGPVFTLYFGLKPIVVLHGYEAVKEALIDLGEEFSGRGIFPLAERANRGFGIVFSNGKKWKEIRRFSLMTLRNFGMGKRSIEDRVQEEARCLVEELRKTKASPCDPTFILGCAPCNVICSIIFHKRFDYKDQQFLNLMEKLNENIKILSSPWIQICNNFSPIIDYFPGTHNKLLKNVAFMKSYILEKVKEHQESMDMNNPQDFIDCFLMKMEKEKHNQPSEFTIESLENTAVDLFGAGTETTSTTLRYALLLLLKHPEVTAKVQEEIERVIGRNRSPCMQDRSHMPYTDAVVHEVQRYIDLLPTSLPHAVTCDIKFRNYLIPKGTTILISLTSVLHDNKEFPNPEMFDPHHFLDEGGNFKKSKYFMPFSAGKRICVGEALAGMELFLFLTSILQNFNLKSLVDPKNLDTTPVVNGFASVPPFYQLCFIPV
CYP2C9 act – CYP2C9 (human) activation; recombinant CYP2C9, luciferin-H conversion, luminescence; hits give high values; factor 1 = untreated enzyme, 0 = blocked; activation factor at 5 µM; 96,000 compounds, 1.4% hits; AID 1024;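 active = activation factor of 2 or more for CYP2C9 at a 5 µM dose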;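 note: 0 = sulfaphenazole-blocked wells and 1 = vehicle-only wells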
E-sel TNF inh – blocks E-selectin expression induced by TNF alpha | HUVEC TNFa-induced E-selectin immunofluorescence, high content | inhibition, % at 2 µM | 120,000 compounds, 0.71% hits | AID 1246;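 active = inhibition above the batch mean plus 3 SD, and confirmed as a hit on visual image review, cut at about 43% in these data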;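 note: 0% = TNF-stimulated DMSO wells and 100% = unstimulated control wells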
CYP2C19 act – activators of human cytochrome P450 2C19; P33261; recombinant CYP2C19, luciferin-H EGE luminescence; hits give high values; 0 = fully inhibited enzyme, 1 = untreated enzyme; activation factor at 5 µM; 96,000 tested, under 10 active; AID 1025;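 active = activation factor of at least 2 at 5 µM in the primary screen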;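 note: 0 = wells with 2.5 mM tranylcypromine and 1 = vehicle-only wells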
F-actin modifier – cytoskeleton assembly modification; HUVEC TNFa F-actin phalloidin imaging, high content; inhibition, % at 2 µM; 91,000 compounds, 0.18% hits; AID 836;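 active = inhibition above the batch mean plus 3 SD and confirmed as a hit by visual image inspection, cut at about 30% in these data, passing the limit was not always enough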
Active calls of the source: *; x = no result given. Compounds with a hit are over-represented: about 22% of the library has one in this group of screens.

SMILES	CYP2C19 inh	CYP2C9 inhib	CYP2C9 act	E-sel TNF inh	CYP2C19 act	F-actin modifier
COc1ccc(-n2[nH]c(C)cc2=O)cc1	6	17	0.8	24	0.9	-38
Cc1cc(C)c2c(=O)n(CC(=O)N3CCC(Cc4ccccc4)CC3)sc2n1	-3	40	0.6	0	1	x
COC(=O)c1ccc(CSc2nc3c(cnn3-c3ccc(Cl)cc3)c(=O)[nH]2)o1	90*	76*	0.2	1	0.1	4
CNC(=O)c1cc(C)c(-c2ccccc2)s1	41	3	1	24	0.6	6
Cc1ccc(CN2CCN(/N=C/c3cccs3)CC2)cc1	x	x	x	15	x	x
Cc1cc(NC(=O)CSc2cn(CCNC(=O)c3ccc(F)cc3)c3ccccc23)no1	64*	75*	0.3	x	0.4	-26
C=CCn1c(SCC(=O)Nc2ccc3c(c2)OCO3)nnc1-c1cc(Br)ccc1O	49	82*	0.2	-1	0.5	-21
CN(Cc1nc(-c2cccnc2)no1)S(=O)(=O)c1ccc2ccccc2c1	86*	27	0.7	11	0.1	9
CCOc1ccc(CCNS(=O)(=O)c2cccc3nsnc23)cc1OCC	86*	57*	0.4	-9	0.1	-4
CC(C)NC(=O)C(C)n1cccc1C(=O)c1ccccc1 (stereo not drawn)	18	55*	0.5	13	0.8	-13
Cc1sc2nc(CN3CCOCC3)nc(Oc3ccc(NC(=O)c4ccco4)cc3)c2c1C	x	x	x	-14	x	x
COc1cccc(C2=NOC(C(=O)NCCCn3ccnc3)C2)c1 (stereo not drawn)	95*	82*	0.2	-14	0	-10
O=C(Nc1ccc2c(c1)OCCO2)C1CCCN1S(=O)(=O)c1ccc(Cl)cc1 (stereo not drawn)	88*	96*	0	-4	0.1	-11
COc1cc(C)ccc1OCCOCCOc1c(C)cc(C)cc1Br	x	x	x	-29	x	x
O=C(CSc1ccc2ccccc2c1Br)Nc1cccc(S(=O)(=O)NC2=NCCCCC2)c1	x	x	x	5	x	x
COc1ccc(C(=O)NC(C(=O)NCc2ccccn2)C(C)C)cc1 (stereo not drawn)	18	5	0.9	x	0.8	x
OCCSc1nnc(Nc2ccccc2)s1	21	-4	1	x	0.8	-35
COC(=O)CN(c1cccc(F)c1)S(C)(=O)=O	0	8	0.9	1	1	6
Cn1cc(CCC(=O)N2CCCC(C(=O)c3cccc4ccccc34)C2)cn1 (stereo not drawn)	x	x	x	-21	x	x
Cc1ccccc1N=C1Nc2ccccc2CS1	27	2	1	24	0.7	-50
C=CCN1C(=O)C(CC(=O)NCC)SC1=Nc1ccc(S(N)(=O)=O)cc1 (stereo not drawn)	x	x	x	-41	x	1
CCOc1ccc2[nH]c(=O)c(CN(Cc3ccco3)Cc3nnnn3Cc3ccccc3)cc2c1	31	50*	0.5	14	0.7	6
C(=N\n1cnnc1)/c1cn(-c2cccs2)nc1-c1ccccc1	81*	70*	0.3	x	0.2	-17
O=C(c1cn(CC(=O)N2CCCCC2)c2ccccc12)C1CC1	52*	-16	1.2	1	0.5	-6
Cc1ccc(CNC(=O)C2CCCN(S(=O)(=O)c3c(C)noc3C)C2)cc1 (stereo not drawn)	-13	-4	1	1	1.1	-10
SMILES	CYP2C19 inh	CYP2C9 inhib	CYP2C9 act	E-sel TNF inh	CYP2C19 act	F-actin modifier
CC1=C(C(=O)Nc2ccc(Cl)cc2)C(c2ccncc2)C(C#N)=C(SCC(N)=O)N1 (stereo not drawn)	37	65*	0.4	x	0.6	-12
O=C(Nc1cccnc1)c1ccc(COc2ccccc2Br)o1	89*	60*	0.4	-17	0.1	-6
CCCNC(=S)Nc1ccc(CC(=O)OC)cc1	x	x	x	5	x	x
O=c1c2cnn(-c3ccccc3)c2ncn1Cc1cccnc1	40	20	0.8	x	0.6	x
CC1(C)c2ccccc2N2CCC(=O)NC21/C=C/c1ccco1 (stereo not drawn)	86*	52*	0.5	x	0.1	6
CS(=O)(=O)N1CCc2cc(S(=O)(=O)Nc3ccc4oc5c(c4c3)CCCC5)ccc21	96*	93*	0.1	-23	0	-1
CCCCNS(=O)(=O)c1ccc2nc(-c3cccnc3)cc(C(=O)NC3CC3)c2c1	x	x	x	38	x	x
O=C(NCCSc1c[nH]c2ccccc12)C1CC1	16	25	0.7	x	0.8	8
Cc1[nH]c2ccc(C(=O)OCCN(C)C)cc2c1C	86*	23	0.8	-15	0.1	-7
COc1cccc(C2CC(c3cccs3)=NN2C(=O)CSc2nc3ccccc3o2)c1OC (stereo not drawn)	x	x	x	-11	x	x
CCO/C(C)=N/n1c2nc3ccccc3nc2c2c(=O)n(Cc3ccccc3Cl)c(C)nc21	23	53*	0.5	x	0.8	28
CCOC(=O)c1c(N)sc(-c2ccccc2)c1C	x	x	x	38	x	-1
COc1cc(C=O)ccc1OCCSc1ccc(C)cc1	85*	68*	0.3	-5	0.2	22
COc1cccc(N2CCCn3c2nc2c3c(=O)n(CCN3CCOCC3)c(=O)n2C)c1	1	-11	1.1	x	1	30
O=S(=O)(Nc1cccc2c1ccc1cccn12)c1cccs1	30	59*	0.4	5	0.7	-2
O=C(CCCOc1ccc(Cl)cc1Cl)N/N=C\C1CCCCC1	92*	16	0.8	-4	0.1	12
O=C(Nc1ccc(Cl)cc1)OCc1cncs1	98*	89*	0.1	5	0	x
CCN(CC)S(=O)(=O)c1cccc2cc(C(=O)O)c(O)cc12	4	71*	0.3	1	1	12
COc1cc(Br)c(C(C)NC(=O)c2cccc(Br)c2)cc1OC (stereo not drawn)	62*	66*	0.3	4	0.4	-30
O=C(O)c1ccc(Oc2c(C(F)(F)F)oc3cc(O)ccc3c2=O)cc1	x	x	x	-28	x	x
Cc1cc(N2CCC(C)CC2)n2ncc(-c3ccccc3)c2n1	37	70*	0.3	3	0.6	0
COc1ccc(NC(=O)COC(=O)[C@@H]2CCCN2C(=O)c2cccs2)cc1	46	60*	0.4	-9	0.5	-8
Cc1[nH]nc2c1C(C1CC=CCC1)C(C#N)=C(N)O2 (stereo not drawn)	24	46	0.5	4	0.8	23
O=C(NCc1ccccn1)NC12CC3CC(CC(C3)C1)C2	6	0	1	x	0.9	13
Brc1ccc(C=Nc2ccc3c(c2)OCCOCCOCCO3)s1	x	x	x	-1	x	x

Source: PubChem
